Results from PubChem BioAssay AID463173 (ICCB-Longwood Screening Facility, Harvard Medical School, 2010).
“And” between values parts separate entries of the source, which are not always exact repeats. Identical values can stand only once. Screen size: about 52,000 compounds; about 1,700 (3.3%) were called active. This is one part of a sample in which actives are shown more often than they occur. No stated cut-off is given here; in the data, active means survival mostly below about 52% (no sharp cut-off); inactive means mostly above about 56%. More than one record can exist for a structure, and the calls need not agree.

What follows are compounds tested on Wild type (assay: S. aureus survival, RN4220 and DeltatarO strains – OD600, teichoic acid synthesis inhibitors, primary screen (AID 463173)). Conditions: S. aureus RN4220 wild type/DeltatarO growth, OD600, 18 h, stronger effect = lower value, screened at 18.75 µg/mL (by protocol).
With CCN(CC)CCNC(=O)c1ccc2c(=O)n3nc(Nc4cccc(Cl)c4C)sc3nc2c1 the survival was 153% (inactive). For CCOc1ccc(CNC(=O)Cn2nc(C)c3c(C)n(-c4ccc(C)cc4)nc3c2=O)cc1, the survival was 78% (inactive). With CN1CCN(C(c2ccccc2)c2sc3nc(-c4ccco4)nn3c2O)CC1 (centres undefined) the survival was 59% (inactive). CCOC(=O)c1cc(-c2ccc(OC)cc2)nn1Cc1ccccc1 was tested, and the survival was 10% (active). In the case of Cc1ccc2sc(N3CCN(C(=O)CCS(=O)(=O)c4ccc(F)cc4)CC3)nc2c1C, the survival is reported as 82% (inactive). Cc1ccc(C)c(NC(=O)c2nc(S(=O)(=O)Cc3ccc(F)cc3)ncc2Cl)c1 was tested, and the survival was 109% (inactive). With CCc1ccc(-c2nn(-c3ccc(OC)cc3)c3c2cnc2ccc(OC)cc23)cc1 the survival was 9% (active). For CCCCCOc1ccc(/C=C/C(=O)Nc2sc(C(C)=O)c(C)c2C(=O)OCC)cc1OC, the survival was 76% (inactive). With CN(C)c1ccc(CNC(=O)CCCN2C(=O)CCn3nc(-c4cn(C)c5ccccc45)cc32)cc1 the survival was -1% (active). In the case of Cc1cccc(N2CCN(C(=O)c3noc4c3COc3ccc(C)cc3-4)CC2C)c1 (centres undefined), the survival is reported as 80% (inactive). For O=C(NCC1CCCCC1)C1CCCN1C(=O)NC1CCCCC1 (centres undefined), the survival was 106% (inactive). O=C(Cn1c(C(=O)NC2CCCCC2)cc2sccc21)c1ccccc1 was tested, and the survival was 136% (inactive). In the case of CCc1nnc2c3ccccc3nc(Nc3cc(C)cc(C)c3)n12, the survival is reported as 37% (inactive). With CCOC(=O)c1ccc(N2C(=O)c3n[nH]c(-c4ccco4)c3C2c2ccc(C)cc2)cc1 (centres undefined) the survival was 32% (inactive). With CC(C)NC(=O)CSc1cn(CC(=O)N2CCCCCC2)c2ccccc12 the survival was 95% (inactive). In the case of O=C(c1[nH]c2ccccc2c1Sc1ccc(Cl)cc1)N1CCCCC1, the survival is reported as 48% (inactive). With CCOc1ccc(C(=O)/C=C/c2cn(CC(O)CN3CCc4ccccc43)c3ccccc23)cc1 (centres undefined) the survival was 69% (inactive). In the case of CCCOc1ccc(CNC(=O)C2CCN(c3nc4ccccc4nc3C(F)(F)F)CC2)cc1, the survival is reported as 59% (inactive). For COc1cc(C(=O)N(Cc2cccnc2)c2nc3cc(C)c(C)cc3s2)cc(OC)c1OC, the survival was 22% (inactive). In the case of O=C(Cn1c(=O)sc2ccccc21)OCc1ccccc1, the survival is reported as 118% (inactive). In the case of COc1ccc(NC(=O)CC2C(=O)N(c3ccccc3)C(=O)N2C2CCCCC2)cc1 (centres undefined), the survival is reported as 70% (inactive). In the case of CCC(=O)N1CCc2cc(S(=O)(=O)NC(C(=O)NCc3ccccc3Cl)C(C)C)ccc21 (centres undefined), the survival is reported as 84% (inactive). For CCc1ccc2ncc(C(=O)c3ccc(C)c(C)c3)c(N3CCC(C(N)=O)CC3)c2c1, the survival was 102% (inactive). In the case of Cc1cccc(C(=O)NNc2ncnc3c2cnn3-c2ccc(C)cc2C)c1, the survival is reported as 124% (inactive). CCC(=O)Nc1ccc2c(c1)C(=O)OC2 was tested, and the survival was 110% (inactive). With CCOc1ccccc1NC(=O)CSc1c(C)cnc2c1c(=O)n(C)c(=O)n2C the survival was 67% (inactive). With CCCCCOc1ccccc1Cn1c(=O)oc2ccc(C)cc21 the survival was 15% (active). In the case of COCCCNC(=O)C1CCN(c2nnc(-n3cccc3CNc3ccc(C)cc3)s2)CC1, the survival is reported as 72% (inactive). For Cc1ccccc1C(=O)Nc1sc2c(c1C(=O)N1CCCCC1)CCC(C)C2 (centres undefined), the survival was 36% (inactive). For COc1ccccc1OCCCCn1c(C2CC(=O)N(c3ccccc3Cl)C2)nc2ccccc21 (centres undefined), the survival was 85% (inactive). With CCOc1ccc(C(=O)/C=C/c2cn(CC(O)CN3CCCCCC3)c3ccccc23)cc1 (centres undefined) the survival was 26% (active). With CC(=O)c1ccc(N2CCN(S(=O)(=O)c3ccc(-c4cc(C(F)(F)F)on4)s3)CC2)cc1 the survival was 72% (inactive). For CN(Cc1ccccc1)C(=O)Cn1c(=O)c2cccn2c2ccc(F)cc21, the survival was 81% (inactive). COc1ccc2c(c1)-c1nc(NC(=O)c3cc(Cl)ccc3OC)sc1CC2 was tested, and the survival was 74% (inactive). With COc1ccc(OC)c(CNCc2c(C(=O)O)n(Cc3cccc(F)c3)c3cc(OC)ccc23)c1 the survival was -3% (active). In the case of Cc1cccc(CNC(=O)c2cnc3sc(N4CCOCC4)nn3c2=O)c1, the survival is reported as 119% (inactive). In the case of COc1ccc(N2CCN(c3ncccc3-c3nc(-c4ccccc4C)no3)CC2)cc1, the survival is reported as 87% (inactive). With CN(C(=O)CSc1nc2ccccc2n1Cc1cccc(C(F)(F)F)c1)c1ccccc1 the survival was 87% (inactive). With COc1ccc(OC)c(NC(=O)C2=C(C)C(=O)OC23CCN(C(C)C)CC3)c1 the survival was 0% (active). CCCCNC(=O)c1c(C)oc2ncn(CC(C)C)c(=O)c12 was tested, and the survival was 1% (active). For Cc1cccc(CNC(=O)Cn2c(-c3cccs3)cc3ccccc32)c1, the survival was 135% (inactive). With CC(Oc1ccc(F)cc1)C(=O)N1CCC(c2nc3ccccc3s2)CC1 (centres undefined) the survival was 80% (inactive). In the case of CCc1ccc(OC(C)C(=O)N2CCC(c3nc4ccccc4s3)CC2)cc1 (centres undefined), the survival is reported as 35% (inactive). Cc1nc(SCC(N)=O)c2c3c(sc2n1)CCCC3 was tested, and the survival was 90% (inactive). With CCOc1ccccc1NC(c1nnc(-c2ccccc2)o1)c1ccc(F)cc1Cl (centres undefined) the survival was 2% (active). In the case of O=C(CSc1nc(-c2ccccc2)cn1-c1ccccc1)Nc1ccccc1, the survival is reported as 68% (inactive). In the case of O=C(Nc1ccccc1)C(Cc1ccccc1)N1Cc2ccccc2C1=O (centres undefined), the survival is reported as 90% (inactive). In the case of Cc1ccc(CNC(=O)CCCc2nnc3n(C)c(=O)c4sccc4n23)cc1, the survival is reported as 92% (inactive). For CC(C)CCn1c(SCc2cccc(F)c2)nc2ccsc2c1=O, the survival was 76% (inactive). Cc1ccccc1C(=O)Nc1c(C)nc2ccccn2c1=O was tested, and the survival was 10% (active). COc1ccc(C)cc1NC(=O)c1nnn(CC(=O)Nc2c(C)cccc2C)c1N was tested, and the survival was 74% (inactive). In the case of CSc1ccc(C(=O)Nc2ccc(-c3nc4ccccc4s3)c(O)c2)cc1, the survival is reported as 0% (active). In the case of Cc1ccc(-n2nc(C(=O)N3CCN(c4cc(C)ccc4C)CC3)c3c4ccccc4n(C)c3c2=O)cc1, the survival is reported as 79% (inactive). For COCCCNC(=O)C1CCN(Cc2cc3ccccc3n2Cc2ccccc2C)CC1, the survival was 78% (inactive). With COc1ccc(CNc2nc(-c3ccccc3)nn2S(=O)(=O)c2ccccc2)cc1 the survival was 4% (active). Cc1ccc(Nc2nc3ccccc3c3nncn23)c(Cl)c1 was tested, and the survival was 132% (inactive). For Cc1cccc(N2CCN(C(=O)c3ccc4c(Cl)c5c(nc4c3)CCCC5)CC2)c1C, the survival was 88% (inactive). In the case of O=C(NCc1ccc(F)cc1)c1c2c(nc3ccccc13)C(=O)N(C1CCCCC1)C2, the survival is reported as 99% (inactive). In the case of CCN(CC)CCNC(=O)Cn1ncc2c([nH]c3ccccc32)c1=O, the survival is reported as 72% (inactive). O=C(NC1CCCC1)c1ccc2c(=O)n(Cc3ccccc3)c(SCc3ccccc3F)nc2c1 was tested, and the survival was -3% (active). COc1ccc(CNCCC(c2ccccc2)c2ccc3c(c2)OCO3)cc1 (centres undefined) was tested, and the survival was 3% (active). CCOC(=O)c1scc(-c2ccc(C)cc2)c1S(=O)(=O)Nc1ccc(OC)c(Cl)c1 was tested, and the survival was 90% (inactive). With CCCOC(=O)CSc1ncnc2sc3c(c12)CCC(C)C3 (centres undefined) the survival was 7% (active). In the case of Cc1c(C(=O)N2CCCC2)oc2c1-c1nn(CC(=O)NCc3cccc(F)c3)cc1CC2, the survival is reported as 85% (inactive). Cc1ccc(NCC(=O)N=Nc2c(O)[nH]c3ccccc23)cc1 was tested, and the survival was 114% (inactive). Cc1ccc2c(c1)sc1nc(=O)n(-c3cccc(Cl)c3)c(=O)n12 was tested, and the survival was 70% (inactive). In the case of CCCCN1CC(c2nc3ccccc3n2CCCCOc2cc(C)ccc2C)CC1=O (centres undefined), the survival is reported as -6% (active). With CC1CCN(S(=O)(=O)c2ccc3c(ccn3CCC(=O)NCc3ccccc3F)c2)CC1 the survival was -6% (active). In the case of O=C(Nc1ccc(F)c(Cl)c1)N1CCN(C(=O)c2nsc3ccccc23)CC1, the survival is reported as 70% (inactive). With COc1ccc(C(=O)Nc2ccc(N3CCN(c4ccccc4)CC3)c(C(=O)O)c2)cc1 the survival was 83% (inactive). COc1cccc(NCc2nnc3n2CCCCC3)c1 was tested, and the survival was 83% (inactive). With COCCNC(=O)Nc1ccc2c(c1)nc(C)n2C the survival was 87% (inactive). In the case of Cc1cc(N2CCC(C(=O)N(CC(C)C)CC(C)C)CC2)n2nc(C)c(-c3ccc(Cl)cc3)c2n1, the survival is reported as 91% (inactive). COc1ccccc1CNC(=O)CSC1=Nc2ccccc2N=C(c2ccc(F)cc2)C1 was tested, and the survival was 73% (inactive). With CCOc1ccc(CCNC(=O)c2ccc3c(c2)N(Cc2ccccc2F)C(=O)c2ccccc2S3=O)cc1OCC (centres undefined) the survival was 84% (inactive). With COc1ccc(-n2ccnc(NCc3ccc(C)cc3)c2=O)cc1OC the survival was 87% (inactive). In the case of CCCCn1c(SCc2ccccc2C#N)nc2c(sc3ccccc32)c1=O, the survival is reported as 14% (active). For CCOC(=O)C(C)Sc1nc(-c2ccccc2)ccc1C#N (centres undefined), the survival was 107% (inactive) and 0% (active). With CC(C)Oc1ccc(CNC(=O)c2cccc(NC(=O)N3CCSc4ncccc43)c2)cc1 the survival was 79% (inactive). In the case of COc1ccc(-c2cn3c(n2)sc2cc(C(=O)Nc4cc(OC)cc(OC)c4)ccc23)cc1, the survival is reported as 98% (inactive). In the case of CCc1ccccc1N1CC(c2nc3ccccc3n2CCCOc2ccc(Cl)cc2)CC1=O (centres undefined), the survival is reported as 29% (inactive). With CCCn1c(N2CCN(Cc3ccc(Cl)cc3)CC2)nc2ccccc21 the survival was 123% (inactive). With Cc1ccc(NC(=O)c2sc3ccccc3c2Cl)cc1 the survival was 76% (inactive). With CCOC(=O)c1ccc(Nc2nc3nonc3nc2Nc2cccc(C)c2C)cc1 the survival was 0% (active). COCCNC(=O)c1cc(-c2cccc(Cl)c2)on1 was tested, and the survival was 136% (inactive). In the case of COC(=O)c1ccc(NC(=O)CC2C(=O)N(c3ccc(F)cc3)C(=O)N2Cc2ccc(OC)cc2)cc1 (centres undefined), the survival is reported as 131% (inactive). In the case of Clc1cccc(CSc2nnc(C3CCNCC3)o2)c1, the survival is reported as 109% (inactive). With CC(C)(C)OC(=O)N1CCC(c2c(C(=O)N3CCN(c4ncccn4)CC3)cnn2-c2ccccc2)CC1 the survival was 87% (inactive). In the case of CCCNC(=O)Cn1nc(-c2ccc(OC)cc2)c2cnc3ccc(F)cc3c21, the survival is reported as 73% (inactive). With CC(=O)Nc1nonc1-c1nc2ccccc2n1Cc1ccccc1Br the survival was 97% (inactive). COc1cccc(-c2cc(C(=O)Nc3cnn(Cc4ccc(Cl)cc4Cl)c3)no2)c1 was tested, and the survival was 112% (inactive). With CCOC(=O)C1CCN(S(=O)(=O)c2ccc3c(c2)NC(=O)C(C)C(=O)N3)CC1 (centres undefined) the survival was 114% (inactive). For Cc1ccc(-c2nc(NC(=O)CSc3ncnc4sc5c(c34)CCC(C)C5)ns2)cc1 (centres undefined), the survival was 75% (inactive). CC(C)N(C(=O)Cn1cc(SCC(=O)Nc2ccccc2F)c2ccccc21)C(C)C was tested, and the survival was 86% (inactive).
